This is part of a sample that, as a whole, favours compounds with a hit. Of some 83,000 tested, about 20% had one in any assay.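 48-hour exposure, single concentration, 96-well plates; percent growth endpoint where 0 means no net growth. Active: below 10.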 Calls of active or inactive are those of the source.
The compounds below were run on SN12C renal (assay: NCI-60 one-dose screen, 48 h (100 = growth as untreated, 0 = no growth, -100 = all killed)). Settings: 10 µM unless noted.

**Q.** With C=CCSc1nc2ccccc2cc1/C=N/O as the compound, how does the growth read?
**A.** 89.5% (inactive)

**Q.** Which growth does the source give for COc1cc2ncn3c(=O)c4c5c(sc4nc3c2cc1OC)CCCC5 here?
**A.** 109% (inactive)

**Q.** Which growth does the source give for CCn1c(C)nc2cc(C(N)=O)ccc21 here?
**A.** 98.1% (inactive)

**Q.** For O=C(CCCCCCN1CC(=O)N2[C@@H](c3ccccc3Cl)c3[nH]c4ccccc4c3C[C@H]2C1=O)NO, which growth is on record?
**A.** 70.1% (inactive)

**Q.** Which growth does the source give for Cc1nn(-c2ccccc2)c2nc3c(c(-c4ccc(Cl)cc4)c12)CNC1(CCSCC1)N3 here?
**A.** 108% (inactive)

**Q.** For CCCCCc1nc2c(c3c1CCCC3)CCCC2, which growth is on record?
**A.** 93.3% (inactive)

**Q.** With CCCCN(CCCC)CC(C)(C)C(O)c1ccc(OC)c2ccccc12 (stereo unspecified) as the compound, how does the growth read?
**A.** 46.7% (inactive)

**Q.** For COc1ccc(/C=C/c2c(C(=O)/C=C/c3ccc(F)cc3)c(C)nc3ccccc23)cc1, which growth is on record?
**A.** 45.2% (inactive)

**Q.** O=C1CCC2=C3C4CCCCC4C(=O)C4CCCC(OC2C1)C34 (stereo unspecified) was tested. Which growth did it give?
**A.** 14.1% (inactive)

**Q.** Which growth does the source give for O=C(/C=C/c1cccc(O)c1)c1cccc(-n2cc(-c3ccc4ccccc4c3)[nH]c2=O)c1 here?
**A.** 5.36% (active)

**Q.** Which growth does the source give for OC(COc1ccccc1Cl)COc1ccccc1Cl here?
**A.** 97% (inactive)

**Q.** With C[C@]12CC[C@@H]3c4cc(OC(F)F)c(O)cc4CC[C@H]3[C@@H]1CC[C@@H]2OS(N)(=O)=O as the compound, how does the growth read?
**A.** 44.2% (inactive)

**Q.** For NC[C@H](O)c1ccc(O)c(O)c1, which growth is on record?
**A.** 85.4% (inactive)

**Q.** With O=C(NCCCNc1cc(-c2cn(-c3ccccc3)nc2-c2cccc(O)c2)ccn1)c1ccc(F)cc1 as the compound, how does the growth read?
**A.** 55% (inactive)

**Q.** For Cc1c(C(=O)NC(Cc2ccccc2)C(O)C(=O)NCc2ccc(F)cc2)[nH]c2ccccc2c1=O (stereo unspecified), which growth is on record?
**A.** 107% (inactive)

**Q.** For O=Cc1ccc(O)c2ncccc12, which growth is on record?
**A.** 35.2% (inactive)

**Q.** How did the growth turn out when CCc1ccccc1-n1c(-c2ccc(Cl)cc2)cc(-c2ccc(Cl)cc2)c(C#N)c1=O was run?
**A.** 92.3% (inactive)

**Q.** Which growth does the source give for O=C(NCCCNc1cc(-c2cn(-c3ccccc3)nc2-c2cccc(O)c2)ccn1)c1cccc(O)c1 here?
**A.** 76.6% (inactive)

**Q.** Which growth does the source give for O=C(NCCCNc1cc(-c2cn(-c3ccccc3)nc2-c2cccc(O)c2)ccn1)c1ccccc1 here?
**A.** 61.1% (inactive)

**Q.** How did the growth turn out when C[C@H]1[C@H]2[C@H]3CC[C@@H]4[C@@]5(C)C/C(=C/c6cccnc6)C(=O)C(C)(C)[C@@H]5CC[C@@]4(C)[C@]3(C)CC[C@]23CO[C@]1(C)[C@@H](C(=O)/C=C\c1cccnc1)C3 was run?
**A.** -17.7% (active)

**Q.** How did the growth turn out when O=C(Nc1cccc(Oc2nnc(Cl)c3ccccc23)c1)Nc1ccc(Cl)c(C(F)(F)F)c1 was run?
**A.** -71.9% (active)

**Q.** Which growth does the source give for Nc1cc2c3c(cccc3c1)C(=O)N(CCN1CCCC1)C2=O here?
**A.** 31.9% (inactive)

**Q.** Which growth does the source give for COc1cccc(-c2nn(-c3ccccc3)cc2-c2ccnc(NCCNC(=O)Nc3ccccc3)c2)c1 here?
**A.** 54% (inactive)

**Q.** Which growth does the source give for Fc1ccc(CNc2c3ccccc3nc3ccccc23)cc1F here?
**A.** 29.7% (inactive)

**Q.** COc1cccc(-c2nn(-c3ccccc3)cc2-c2ccnc(NCCNC(=O)Nc3ccc(Cl)c(Cl)c3)c2)c1 was tested. Which growth did it give?
**A.** 11.5% (inactive)

**Q.** For c1coc(-c2c3ccc(=[N+]4CCCCC4)cc-3oc3cc(N4CCCCC4)ccc23)c1, which growth is on record?
**A.** -75.4% (active)

**Q.** How did the growth turn out when O=[N+]([O-])c1ccc(OCCO)cc1 was run?
**A.** 101% (inactive)

**Q.** With O=C(Nc1cccc(Cl)c1)c1cc(N=Nc2ccc([N+](=O)[O-])cc2Cl)ccc1O as the compound, how does the growth read?
**A.** 82.1% (inactive)

**Q.** For CC(C)(C)OC(=O)Nc1ccc2c(c1)C(NC(=O)Nc1cccc(C#N)c1)CC(C)(C)O2 (stereo unspecified), which growth is on record?
**A.** 62.9% (inactive)

**Q.** How did the growth turn out when c1ccc(-c2nc([P+](c3ccccc3)(c3ccccc3)c3ccccc3)c(N3CCOCC3)o2)cc1 was run?
**A.** 1.32% (active)

**Q.** For Cc1ccc(Cl)c(NS(=O)(=O)c2ccc(-c3cnc(C4CC4)o3)cc2)c1, which growth is on record?
**A.** 60.7% (inactive)

**Q.** Which growth does the source give for COc1ccc(-c2nc3c(c(=O)n2C(C)=O)C(c2ccc(Cl)cc2)c2sc4c(Cl)cccc4c2O3)cc1 (stereo unspecified) here?
**A.** -35.1% (active)

**Q.** Which growth does the source give for NC(=O)c1ccc[n+](Cc2ccc(Cl)cc2Cl)c1 here?
**A.** 101% (inactive)

**Q.** With COc1cc(-c2nn(-c3ccccc3)cc2-c2ccnc(NCCNS(=O)(=O)c3ccc(Cl)cc3)n2)ccc1Cl as the compound, how does the growth read?
**A.** 26.8% (inactive)

**Q.** COc1cccc(-c2nn(-c3ccccc3)cc2-c2ccnc(NCCNC(=O)Nc3cccc(C(F)(F)F)c3)c2)c1 was tested. Which growth did it give?
**A.** 28.4% (inactive)

**Q.** For Nc1n[nH]c(-c2cc(Cl)ccc2O)c1-c1ccccc1, which growth is on record?
**A.** 86.5% (inactive)

**Q.** How did the growth turn out when C[n+]1cc2cc(C(N)=O)[nH]c3c(=N)c(Cl)c(N)c1c23 was run?
**A.** 53.6% (inactive)

**Q.** How did the growth turn out when CN(C)CC1C(=O)O[C@H]2[C@H]1CC/C(COC(=O)c1cc3ccccc3[nH]1)=C\CC[C@@]1(C)O[C@@H]21 (stereo partly specified) was run?
**A.** -22.1% (active)

These compounds were tested on UO-31 renal in the same assay as above. Settings: 10 µM unless noted.

**Q.** C=CCSc1nc2ccccc2cc1/C=N/O was tested. Which growth did it give?
**A.** 58.9% (inactive)

**Q.** With COc1cc2ncn3c(=O)c4c5c(sc4nc3c2cc1OC)CCCC5 as the compound, how does the growth read?
**A.** 95.7% (inactive)

**Q.** How did the growth turn out when CCn1c(C)nc2cc(C(N)=O)ccc21 was run?
**A.** 91.5% (inactive)

**Q.** With O=C(CCCCCCN1CC(=O)N2[C@@H](c3ccccc3Cl)c3[nH]c4ccccc4c3C[C@H]2C1=O)NO as the compound, how does the growth read?
**A.** 55.6% (inactive)

**Q.** Which growth does the source give for Cc1nn(-c2ccccc2)c2nc3c(c(-c4ccc(Cl)cc4)c12)CNC1(CCSCC1)N3 here?
**A.** 94.9% (inactive)

**Q.** How did the growth turn out when CCCCCc1nc2c(c3c1CCCC3)CCCC2 was run?
**A.** 47% (inactive)

**Q.** How did the growth turn out when CCCCN(CCCC)CC(C)(C)C(O)c1ccc(OC)c2ccccc12 (stereo unspecified) was run?
**A.** 34.1% (inactive)

**Q.** For COc1ccc(/C=C/c2c(C(=O)/C=C/c3ccc(F)cc3)c(C)nc3ccccc23)cc1, which growth is on record?
**A.** 45.6% (inactive)

**Q.** How did the growth turn out when O=C1CCC2=C3C4CCCCC4C(=O)C4CCCC(OC2C1)C34 (stereo unspecified) was run?
**A.** -43.5% (active)

**Q.** How did the growth turn out when O=C(/C=C/c1cccc(O)c1)c1cccc(-n2cc(-c3ccc4ccccc4c3)[nH]c2=O)c1 was run?
**A.** 35.5% (inactive)

**Q.** Which growth does the source give for OC(COc1ccccc1Cl)COc1ccccc1Cl here?
**A.** 82.1% (inactive)

**Q.** With C[C@]12CC[C@@H]3c4cc(OC(F)F)c(O)cc4CC[C@H]3[C@@H]1CC[C@@H]2OS(N)(=O)=O as the compound, how does the growth read?
**A.** 38.2% (inactive)

**Q.** NC[C@H](O)c1ccc(O)c(O)c1 was tested. Which growth did it give?
**A.** 103% (inactive)

**Q.** With O=C(NCCCNc1cc(-c2cn(-c3ccccc3)nc2-c2cccc(O)c2)ccn1)c1ccc(F)cc1 as the compound, how does the growth read?
**A.** 27.1% (inactive)

**Q.** How did the growth turn out when Cc1c(C(=O)NC(Cc2ccccc2)C(O)C(=O)NCc2ccc(F)cc2)[nH]c2ccccc2c1=O (stereo unspecified) was run?
**A.** 94% (inactive)

**Q.** With O=Cc1ccc(O)c2ncccc12 as the compound, how does the growth read?
**A.** 34.8% (inactive)

**Q.** Which growth does the source give for CCc1ccccc1-n1c(-c2ccc(Cl)cc2)cc(-c2ccc(Cl)cc2)c(C#N)c1=O here?
**A.** 75.3% (inactive)

**Q.** Which growth does the source give for O=C(NCCCNc1cc(-c2cn(-c3ccccc3)nc2-c2cccc(O)c2)ccn1)c1cccc(O)c1 here?
**A.** 85.8% (inactive)

**Q.** How did the growth turn out when O=C(NCCCNc1cc(-c2cn(-c3ccccc3)nc2-c2cccc(O)c2)ccn1)c1ccccc1 was run?
**A.** 22.6% (inactive)

**Q.** With C[C@H]1[C@H]2[C@H]3CC[C@@H]4[C@@]5(C)C/C(=C/c6cccnc6)C(=O)C(C)(C)[C@@H]5CC[C@@]4(C)[C@]3(C)CC[C@]23CO[C@]1(C)[C@@H](C(=O)/C=C\c1cccnc1)C3 as the compound, how does the growth read?
**A.** -97.3% (active)

**Q.** How did the growth turn out when O=C(Nc1cccc(Oc2nnc(Cl)c3ccccc23)c1)Nc1ccc(Cl)c(C(F)(F)F)c1 was run?
**A.** -28.4% (active)

**Q.** How did the growth turn out when Nc1cc2c3c(cccc3c1)C(=O)N(CCN1CCCC1)C2=O was run?
**A.** 13.5% (inactive)

**Q.** For COc1cccc(-c2nn(-c3ccccc3)cc2-c2ccnc(NCCNC(=O)Nc3ccccc3)c2)c1, which growth is on record?
**A.** 39% (inactive)

**Q.** For Fc1ccc(CNc2c3ccccc3nc3ccccc23)cc1F, which growth is on record?
**A.** 15.6% (inactive)

**Q.** Which growth does the source give for COc1cccc(-c2nn(-c3ccccc3)cc2-c2ccnc(NCCNC(=O)Nc3ccc(Cl)c(Cl)c3)c2)c1 here?
**A.** -13.1% (active)

**Q.** With c1coc(-c2c3ccc(=[N+]4CCCCC4)cc-3oc3cc(N4CCCCC4)ccc23)c1 as the compound, how does the growth read?
**A.** -84.6% (active)

**Q.** Which growth does the source give for O=[N+]([O-])c1ccc(OCCO)cc1 here?
**A.** 86.2% (inactive)

**Q.** With O=C(Nc1cccc(Cl)c1)c1cc(N=Nc2ccc([N+](=O)[O-])cc2Cl)ccc1O as the compound, how does the growth read?
**A.** 38.7% (inactive)

**Q.** How did the growth turn out when CC(C)(C)OC(=O)Nc1ccc2c(c1)C(NC(=O)Nc1cccc(C#N)c1)CC(C)(C)O2 (stereo unspecified) was run?
**A.** 40.8% (inactive)

**Q.** How did the growth turn out when c1ccc(-c2nc([P+](c3ccccc3)(c3ccccc3)c3ccccc3)c(N3CCOCC3)o2)cc1 was run?
**A.** 74% (inactive)

**Q.** How did the growth turn out when Cc1ccc(Cl)c(NS(=O)(=O)c2ccc(-c3cnc(C4CC4)o3)cc2)c1 was run?
**A.** 44.3% (inactive)

**Q.** COc1ccc(-c2nc3c(c(=O)n2C(C)=O)C(c2ccc(Cl)cc2)c2sc4c(Cl)cccc4c2O3)cc1 (stereo unspecified) was tested. Which growth did it give?
**A.** 6.4% (active)

**Q.** For NC(=O)c1ccc[n+](Cc2ccc(Cl)cc2Cl)c1, which growth is on record?
**A.** 99.8% (inactive)

**Q.** Which growth does the source give for COc1cc(-c2nn(-c3ccccc3)cc2-c2ccnc(NCCNS(=O)(=O)c3ccc(Cl)cc3)n2)ccc1Cl here?
**A.** 21.2% (inactive)

**Q.** For COc1cccc(-c2nn(-c3ccccc3)cc2-c2ccnc(NCCNC(=O)Nc3cccc(C(F)(F)F)c3)c2)c1, which growth is on record?
**A.** -21.9% (active)

**Q.** With Nc1n[nH]c(-c2cc(Cl)ccc2O)c1-c1ccccc1 as the compound, how does the growth read?
**A.** 61.9% (inactive)

**Q.** For C[n+]1cc2cc(C(N)=O)[nH]c3c(=N)c(Cl)c(N)c1c23, which growth is on record?
**A.** 81.1% (inactive)

**Q.** Which growth does the source give for CN(C)CC1C(=O)O[C@H]2[C@H]1CC/C(COC(=O)c1cc3ccccc3[nH]1)=C\CC[C@@]1(C)O[C@@H]21 (stereo partly specified) here?
**A.** -92.7% (active)

— PubChem BioAssay (NCI)
